Among the data in PubChem BioAssay (Tox21) are Potency and max response values, retold here.

Experiment [1] is described as follows: A CellTox Green Cytotoxicity Assay to monitor cytotoxicity in HEK293 cells - 40 hour (AID 1224871). Note: nearly all actives have a fitted effect of over 45% in size. In outline: (§1)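 Tox21 screen in HEK293: membrane-impermeant cyanine dye fluoresces on binding dead-cell DNA; compound pinned 5 h post-seeding, plates held at 37 C, signal read repeatedly through 40 h.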
The nature of experiment [2]: qHTS RealTime-Glo MT Cell Viability Assay in HEK293 cells - 16 hour (AID 1224872). Note: top concentration of the series differs between compounds; nearly all actives have a fitted effect of over 50% in size. In outline:
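Viability tracked continuously by luminescence as live cells reduce a prosubstrate for NanoLuc; HEK293 cells preincubated 5 h, compound-treated at 37 C, and read at 0, 8, 16, 24, 32 and 40 h.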
For orientation: In qHTS, concentration-response curves come from the screen itself.

The nature of experiment [3]: qHTS RealTime-Glo MT Cell Viability Assay in HepG2 cells - 8 hour (AID 1224873). Note: nearly all actives have a fitted effect of over 55% in size. The gist of the method: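 Real-time viability: cells seeded at 600 per well together with NanoLuc and cell-permeant prosubstrate, compounds added after 5 h incubation. Luminescence tracked at 0, 8, 16, 24, 32 and 40 h of exposure.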
Experiment [4] can be described thus: qHTS RealTime-Glo MT Cell Viability Assay in HEK293 cells - 40 hour (AID 1224874). Note: nearly all actives have a fitted effect of over 50% in size. Particulars: RealTime-Glo luminescence; max response: stronger effect = lower value. The gist of the method:
(§2)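 HEK293 + NanoLuc + prosubstrate, 600 cells/well; 5 h, 37 C/5% CO2; compound 23 nL in DMSO by pintool; 37 C; luminescence read at 0, 8, 16, 24, 32 and 40 h time points.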

Experiment [5] in a line: A CellTox Green Cytotoxicity Assay to monitor cytotoxicity in HEK293 cells - 24 hour (AID 1224875). Note: series mostly up to about 77 µM; nearly all actives have a fitted effect of over 45% in size. The gist of the method: as §1
Experiment [6] can be described thus: A CellTox Green Cytotoxicity Assay to monitor cytotoxicity in HepG2 cells - 16 hour (AID 1224876). Note: nearly all actives have a fitted effect of over 45% in size. The gist of the method:
(§3)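 Measurements at 0, 8, 16, 24, 32 and 40 h of treatment captured CellTox Green fluorescence in HepG2 cells that had been co-plated with reagent and preincubated 5 h at 37 C/5% CO2.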

The nature of experiment [7]: qHTS RealTime-Glo MT Cell Viability Assay in HepG2 cells - 32 hour (AID 1224877). Note: nearly all actives have a fitted effect of over 55% in size. In outline: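 Viability was tracked continuously by NanoLuc luminescence from prosubstrate reduced by living HepG2 cells, at successive time points over 40 h of compound exposure. Cells with reagent were preincubated 5 h at 37 °C before compound addition.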
Experiment [8] in a line: A CellTox Green Cytotoxicity Assay to monitor cytotoxicity in HepG2 cells - 24 hour (AID 1224878). Note: nearly all actives have a fitted effect of over 45% in size. Note: potency is the fitted concentration of half-maximal effect. The gist of the method:
as §3

A short description of experiment [9]: A CellTox Green Cytotoxicity Assay to monitor cytotoxicity in HepG2 cells - 40 hour (AID 1224879). Note: nearly all actives have a fitted effect of over 40% in size. Note: potency is the fitted concentration of half-maximal effect. In outline:
as §3

A short description of experiment [10]: qHTS RealTime-Glo MT Cell Viability Assay in HEK293 cells - 0 hour (AID 1224880). The gist of the method:
as §2

Values joined by “and” are separate entries in the source; they are usually repeats but may differ in a detail not shown here. Equal values may be shown once. Inconclusive results are not listed. Some structures have more than one record in an assay (separate samples or runs), and their calls can disagree. Active and inactive are the calls of the source. Calls come from the whole dose curve; as a rule, active = well fitted curve in the direction sought with a large enough effect in the repeat runs; inconclusive = weak or mixed curves; inactive = no such curve, though single readings can be large; an effect the other way counts as inactive or inconclusive.
% is set by controls: 0 for no effect and ±100 for the full control effect.

Take `COC(=O)CCSCCC(=O)OC`: the Potency entry in [1], in [2], in [3], in [5], in experiment [6] and in experiment [7] was “inactive” throughout. The Potency result in experiment [8] and in experiment [9] was “inactive” throughout. Moreover, the max response in [4] is 0.851% (inactive).

With `CCN1CCC[C@H]1CNC(=O)c1cc(S(N)(=O)=O)ccc1OC`, the Potency result in experiment [1], in [2], in [3], in experiment [5], in experiment [6] and in experiment [7] was “inactive” in each case. Besides, the Potency result in [8], in [9] and in [10] was “inactive” throughout. Moreover, the max response in [4] was -3.58% (inactive).

`COCCc1ccc(OCC(O)CNC(C)C)cc1` (centres undefined): the Potency result in experiment [1], in [2], in [3], in [5], in experiment [6] and in experiment [7] was “inactive” throughout. The Potency result in [8] and in experiment [9] was “inactive” throughout. The max response in experiment [4] was 1.31% (inactive) and -8.11% (inactive).

For the compound `CN(C)CCCNCCCN(C)C`, the Potency entry in experiment [1], in experiment [2], in experiment [3], in experiment [5], in [6] and in experiment [7] was “inactive” in each case. In addition, the Potency result in [8], in [9] and in experiment [10] was “inactive” each time. The max response in experiment [4] is 5.75% (inactive).

In the case of `O=c1[nH]c(=O)n([C@H]2C[C@H](O)[C@@H](CO)O2)cc1I`, the Potency result in [1], in experiment [2], in experiment [3], in experiment [5], in [6] and in [7] was “inactive” each time. The Potency entry in experiment [8], in experiment [9] and in experiment [10] was “inactive” each time. The max response in [4] was 5.93% (inactive).

Take `CCCCOCCOCCOCc1cc2c(cc1CCC)OCO2`: the Potency entry in experiment [1], in experiment [2], in experiment [3], in experiment [5], in experiment [6] and in experiment [7] was “inactive” throughout. Further, the max response in [4] is -15.9% (inactive). The Potency in experiment [8] is 22.1 µM (active) and inactive; in experiment [9] it was 22.1 µM (active) and inactive.

For the compound `C=C(C)C(=O)OCCCCCCCC(C)C`, the Potency entry in experiment [1], in experiment [2], in [3], in experiment [5], in experiment [6] and in experiment [7] was “inactive” in each case. Also, the Potency result in experiment [8] and in experiment [9] was “inactive” in each case. In [4], the max response is -8.22% (inactive).

For the compound `O=Cc1cccc([N+](=O)[O-])c1`, the Potency result in [1], in [2], in experiment [3], in [5], in [6] and in experiment [7] was “inactive” throughout. Further, the Potency result in experiment [8], in experiment [9] and in experiment [10] was “inactive” in each case. The max response in [4] was 5.4% (inactive).

For `C=CCCCCCCCCC=O`, the Potency result in [1], in experiment [2], in experiment [3], in [5], in experiment [6] and in [7] was “inactive” in each case. The Potency entry in [8] and in [9] was “inactive” each time. Moreover, the max response in experiment [4] is -1.95% (inactive).

In the case of `c1ccc(CC2=NCCN2)cc1`, the Potency result in experiment [1], in experiment [2], in experiment [3], in experiment [5], in [6] and in [7] was “inactive” in each case. Also, the Potency entry in experiment [8], in [9] and in experiment [10] was “inactive” throughout. In experiment [4], the max response was -5.85% (inactive).

For the compound `CC(=O)OCC(=O)[C@@]1(O)CC[C@H]2[C@@H]3CCC4=CC(=O)CC[C@]4(C)[C@H]3C(=O)C[C@@]21C`, the Potency result in experiment [1], in experiment [2], in experiment [3], in experiment [5], in experiment [6] and in experiment [7] was “inactive” each time. Moreover, the Potency result in experiment [8] and in [9] was “inactive” in each case. The max response in experiment [4] is -9.91% (inactive).

Consider `NC(=O)c1cn(Cc2c(F)cccc2F)nn1`, for which the Potency result in [1], in [2], in experiment [3], in [5], in [6] and in experiment [7] was “inactive” throughout. For the same compound, the Potency entry in [8], in experiment [9] and in [10] was “inactive” each time. In experiment [4], the max response was 4.6% (inactive).

As to `Cc1c(O)cccc1O`, the Potency entry in [1], in experiment [2], in experiment [3], in experiment [5], in experiment [6] and in [7] was “inactive” each time. The Potency entry in [8], in experiment [9] and in [10] was “inactive” each time. For the same compound, the max response in [4] is 1.57% (inactive).

`CC(C)(C)c1nnc(NS(=O)(=O)c2ccccc2)s1`: the Potency entry in experiment [1], in [2], in experiment [3], in [5], in experiment [6] and in experiment [7] was “inactive” each time. The Potency entry in experiment [8], in experiment [9] and in experiment [10] was “inactive” in each case. The max response in experiment [4] is 2.61% (inactive).

As for `Cc1cnc(NS(=O)(=O)c2ccc(N)cc2)nc1`, the Potency entry in [1], in [2], in experiment [3], in experiment [5], in [6] and in experiment [7] was “inactive” in each case. Further, the Potency result in experiment [8], in experiment [9] and in experiment [10] was “inactive” in each case. In experiment [4], the max response was 2.61% (inactive).

As for `N#Cc1ccc(C2CCCc3cncn32)cc1` (centres undefined), the Potency result in experiment [1], in experiment [2], in experiment [3], in experiment [5], in experiment [6] and in experiment [7] was “inactive” in each case. The Potency entry in experiment [8], in experiment [9] and in experiment [10] was “inactive” in each case. Also, in experiment [4], the max response was 8.46% (inactive).

Consider `OC[C@]1(O)OC[C@@H](O)[C@H](O)[C@@H]1O`, for which the Potency entry in experiment [1], in [2], in experiment [3], in [5], in [6] and in experiment [7] was “inactive” each time. For the same compound, the Potency entry in experiment [8], in experiment [9] and in experiment [10] was “inactive” in each case. Moreover, the max response in experiment [4] is 0.06% (inactive) and 3.11% (inactive).

In the case of `COC(=O)c1cc(C(=O)OC)cc(S(=O)(=O)O)c1`, the Potency entry in [1], in experiment [2], in [3], in [5], in experiment [6] and in experiment [7] was “inactive” each time. Also, the Potency entry in experiment [8], in experiment [9] and in [10] was “inactive” each time. Besides, in [4], the max response was -1.13% (inactive).

For `CCOC(=O)Nc1ccc(NCc2ccc(F)cc2)nc1N`, the Potency result in experiment [1], in experiment [2], in [3], in experiment [5], in [6] and in experiment [7] was “inactive” throughout. Moreover, the Potency result in [8], in [9] and in experiment [10] was “inactive” throughout. Moreover, the max response in experiment [4] is -2.14% (inactive).

For the compound `NC(=O)COCCN1CCN(C(c2ccccc2)c2ccc(Cl)cc2)CC1` (centres undefined), the Potency result in experiment [1], in [2], in [3], in experiment [5], in experiment [6] and in [7] was “inactive” throughout. The Potency result in experiment [8], in [9] and in experiment [10] was “inactive” throughout. Further, the max response in [4] was 4.08% (inactive).

With `c1ccc([C@H]2CN3CCSC3=N2)cc1`, the Potency result in [1], in experiment [2], in experiment [3], in experiment [5], in [6] and in experiment [7] was “inactive” throughout. Moreover, the Potency result in [8], in experiment [9] and in [10] was “inactive” throughout. Further, the max response in [4] was 3.46% (inactive).

For `O=C(O)CNC(=O)c1ccc([N+](=O)[O-])cc1`, the Potency result in experiment [1], in experiment [2], in [3], in [5], in experiment [6] and in experiment [7] was “inactive” each time. For the same compound, the Potency entry in experiment [8], in experiment [9] and in experiment [10] was “inactive” in each case. The max response in experiment [4] is -0.136% (inactive).
